± gives the standard deviation of the averaged measurements. Whole data set: some 33,000 sequences, median “E-score (dimensionless, -0.5 to 0.5)” near -0.046, cut for the highest 2% near 0.36. Only a selection was taken, and the highest values are over-represented in it overall.
The sequences below were run on T1, SpTbr T-box DNA-binding domain (GST fusion) (assay: PBM E-score of 8-mer (E-score (dimensionless, -0.5 to 0.5)); Tbr is Tbrain of the sea star Patiria miniata (Pm) or the sea urchin Strongylocentrotus purpuratus (Sp); higher = stronger binding preference). Details: the construct has about 5 more residues each side.
T1 sequence: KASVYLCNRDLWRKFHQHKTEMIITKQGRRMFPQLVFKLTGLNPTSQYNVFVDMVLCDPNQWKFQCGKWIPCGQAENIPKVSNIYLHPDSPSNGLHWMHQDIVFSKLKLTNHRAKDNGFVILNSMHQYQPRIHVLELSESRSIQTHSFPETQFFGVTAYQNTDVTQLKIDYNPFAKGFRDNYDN
In short: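 GST-fused Tbr T-box DNA-binding domains (the whole T-box plus about five flanking residues) were expressed in BL21 E. coli at 20 °C and purified by glutathione affinity chromatography. Universal Agilent oligonucleotide arrays were made double-stranded by primer extension, incubated with 200 nM protein in PBS (pH 7.5), then scanned and quantified. Every ungapped 8-mer was scored from probe intensities. The Universal PBM Analysis Suite gave each word an enrichment E-score, averaged over duplicate arrays.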

Sequence	PBM E-score of 8-mer
GCTTATCC	0.125 ± 0.027
ACACCCTC	0.402 ± 0.016
CCCCAAAA	-0.112 ± 0.042
CTGTTAAC	0.312 ± 0.028
GGTGCCAC	0.368 ± 0.0043
CCACCTGG	0.186 ± 0.029
CACAACCA	0.133 ± 0.025
GTCACGCA	0.279 ± 0.017
AATCGCGC	0.332 ± 0.01
AGGATGAT	-0.095 ± 0.066
ACCGACAT	-0.042 ± 0.038
AAACTTCT	-0.146 ± 0.1
TCTGTGAA	0.329 ± 0.017
GTGATCAA	0.144 ± 0.022
CTGTGGGA	0.105 ± 0.057
ACACCTAT	0.4592 ± 0.0012
CAGAAGCC	-0.308 ± 0.064
CAACACCG	0.312 ± 0.0065
GCAGAAGA	-0.218 ± 0.017
ATGACACG	0.315 ± 0.035
CTCACATC	0.377 ± 0.013
AGTGTTGA	0.351 ± 0.006

Sequence	PBM E-score of 8-mer
ACCTAGAA	-0.0152 ± 0.079
CGTGCGCA	0.155 ± 0.0026
CTGCGAGA	0.185 ± 0.0098
CCAACTCC	-0.0214 ± 0.0039
ATGTTGGA	-0.0349 ± 0.065
AGCGACAC	0.332 ± 0.022
AGGTGACA	0.469 ± 0.015
GCCTAAGA	-0.128 ± 0.039
TATTTGAA	-0.214 ± 0.013
CGAGGTGC	0.445 ± 0.0072
AGTATCGC	0.185 ± 0.0083
ACGCTCAG	0.0449 ± 0.0089
GAAGTAAA	-0.281 ± 0.027
CAACAAGG	0.0674 ± 0.0062
ACCTTAGC	0.211 ± 0.014
CATTTTCA	0.0656 ± 0.088
ACTCGATG	-0.0556 ± 0.081
AAAGTGGC	0.205 ± 0.025
AAGTGTTA	0.451 ± 0.00073
GACCTTGA	-0.145 ± 0.019
AACACCGT	0.243 ± 0.091
ACGTGAAC	0.126 ± 0.031

Sequence	PBM E-score of 8-mer
AGCCTATC	-0.168 ± 0.1
ACTGTGAC	0.237 ± 0.023
AGTCACAT	0.1318 ± 0.0012
CCTGACAA	0.153 ± 0.0094
GACAACTC	0.252 ± 0.019
AAAGGTAC	-0.0923 ± 0.05
ATTCACAC	0.4807 ± 0.0029
ACAACGAT	-0.00065 ± 0.016
GAGGTGGC	0.3855 ± 0.0037
CTCTGGGA	0.00265 ± 0.049
AAGCAAGG	-0.0863 ± 0.017
CACTCTCA	0.317 ± 0.00081
GCCCAATA	-0.142 ± 0.1
CGGTGACG	0.233 ± 0.02
CTGCTAAA	0.0425 ± 0.15
ACGTGTCA	0.458 ± 0.0068
CACACATC	0.4 ± 0.013
ACTGTTAG	0.195 ± 0.048
ACCGTCTA	-0.0953 ± 0.012
TGCGAGAA	0.36401 ± 0.00027
AACCACGG	0.0188 ± 0.11
TGCTAACA	0.369 ± 0.022

Sequence	PBM E-score of 8-mer
CCTGACAC	0.427 ± 0.01
CCGGATCG	-0.114 ± 0.033
CGTGGTCC	-0.204 ± 0.045
CGGTGCGA	0.339 ± 0.0046
GTCGCAGA	-0.0708 ± 0.1
CCCACCCG	0.0685 ± 0.054
ATTGTCGC	0.263 ± 0.028
TCGTGAAA	0.253 ± 0.054
AGACACAT	0.229 ± 0.0028
AGTGTTTG	0.219 ± 0.041
ACACATTA	0.291 ± 0.031
CTGTCAAA	0.249 ± 0.057
ATTTAAAT	-0.06656 ± 0.00039
AACCTCGC	0.152 ± 0.055
CACGTGTA	0.272 ± 0.0034
CTTCCAGA	-0.22 ± 0.011
CACCTTAC	0.413 ± 0.017
CCAGCACC	0.216 ± 0.04
CAAAGGTA	-0.0771 ± 0.04
GGAAGCAA	-0.216 ± 0.074

— the supplement of paper PMC4166925
